{"source": "paper PMC9911399", "about": "“Two distinct binding modes provide the RNA-binding protein RbFox with extraordinary sequence specificity”", "binders": {"B1": {"name": "CGCACGG (DNA:RNA)", "RNA": "GGGAGACCGGAAUUCAGAUUGUCCCGCACGGUUAAAUCCCGUCGUAGCCACCA", "DNA 1": "CAATCTGAATTCCGGTCTCCC", "DNA 2": "TGGTGGCTACGACGGGATT"}, "B2": {"name": "GCCACGU (DNA:RNA)", "RNA": "B1 RNA with C25G, G26C, G31U", "DNA 1": "CAATCTGAATTCCGGTCTCCC", "DNA 2": "TGGTGGCTACGACGGGATT"}, "B3": {"name": "GCACCGG (DNA:RNA)", "RNA": "B1 RNA with C25G, G26C, C27A, A28C", "DNA 1": "CAATCTGAATTCCGGTCTCCC", "DNA 2": "TGGTGGCTACGACGGGATT"}, "B4": {"name": "GCACGGU (DNA:RNA)", "RNA": "B1 RNA with C25G, G26C, C27A, A28C, C29G, G31U", "DNA 1": "CAATCTGAATTCCGGTCTCCC", "DNA 2": "TGGTGGCTACGACGGGATT"}, "B5": {"name": "CAGCACG (DNA:RNA)", "RNA": "B1 RNA with G26A, C27G, A28C, C29A, G30C", "DNA 1": "CAATCTGAATTCCGGTCTCCC", "DNA 2": "TGGTGGCTACGACGGGATT"}, "B6": {"name": "GCACCGU (DNA:RNA)", "RNA": "B1 RNA with C25G, G26C, C27A, A28C, G31U", "DNA 1": "CAATCTGAATTCCGGTCTCCC", "DNA 2": "TGGTGGCTACGACGGGATT"}, "B7": {"name": "AGCACGU (DNA:RNA)", "RNA": "B1 RNA with C25A, G31U", "DNA 1": "CAATCTGAATTCCGGTCTCCC", "DNA 2": "TGGTGGCTACGACGGGATT"}, "B8": {"name": "CGCACGU (DNA:RNA)", "RNA": "B1 RNA with G31U", "DNA 1": "CAATCTGAATTCCGGTCTCCC", "DNA 2": "TGGTGGCTACGACGGGATT"}, "B9": {"name": "AGCACCG (DNA:RNA)", "RNA": "B1 RNA with C25A, G30C", "DNA 1": "CAATCTGAATTCCGGTCTCCC", "DNA 2": "TGGTGGCTACGACGGGATT"}, "B10": {"name": "CACGUUU (DNA:RNA)", "RNA": "B1 RNA with G26A, A28G, C29U, G30U, G31U", "DNA 1": "CAATCTGAATTCCGGTCTCCC", "DNA 2": "TGGTGGCTACGACGGGATT"}, "B11": {"name": "GCACGUU (DNA:RNA)", "RNA": "GGGAGACCGGAAUUCAGAUUGUCCGCACGUUUUAAAUCCCGUCGUAGCCACCA", "DNA 1": "CAATCTGAATTCCGGTCTCCC", "DNA 2": "TGGTGGCTACGACGGGATT"}, "B12": {"name": "ACGUUUU (DNA:RNA)", "RNA": "B11 RNA with G25A, A27G, C28U, G29U", "DNA 1": "CAATCTGAATTCCGGTCTCCC", "DNA 2": "TGGTGGCTACGACGGGATT"}, "B13": {"name": "GGCUAAG (DNA:RNA)", "RNA": "B1 RNA with C25G, A28U, C29A, G30A", "DNA 1": "CAATCTGAATTCCGGTCTCCC", "DNA 2": "TGGTGGCTACGACGGGATT"}, "B14": {"name": "CUCGGCA (DNA:RNA)", "RNA": "B1 RNA with G26U, A28G, C29G, G30C, G31A", "DNA 1": "CAATCTGAATTCCGGTCTCCC", "DNA 2": "TGGTGGCTACGACGGGATT"}, "B15": {"name": "AACGACU (DNA:RNA)", "RNA": "B1 RNA with C25A, G26A, A28G, C29A, G30C, G31U", "DNA 1": "CAATCTGAATTCCGGTCTCCC", "DNA 2": "TGGTGGCTACGACGGGATT"}, "B16": {"name": "AUAAAAA (DNA:RNA)", "RNA": "B1 RNA with C25A, G26U, C27A, C29A, G30A, G31A", "DNA 1": "CAATCTGAATTCCGGTCTCCC", "DNA 2": "TGGTGGCTACGACGGGATT"}, "B17": {"name": "UUAUCUG (DNA:RNA)", "RNA": "B1 RNA with C25U, G26U, C27A, A28U, G30U", "DNA 1": "CAATCTGAATTCCGGTCTCCC", "DNA 2": "TGGTGGCTACGACGGGATT"}, "B18": {"name": "AAGCCCG (DNA:RNA)", "RNA": "B1 RNA with C25A, G26A, C27G, A28C, G30C", "DNA 1": "CAATCTGAATTCCGGTCTCCC", "DNA 2": "TGGTGGCTACGACGGGATT"}, "B19": {"name": "AAGCACG (DNA:RNA)", "RNA": "B1 RNA with C25A, G26A, C27G, A28C, C29A, G30C", "DNA 1": "CAATCTGAATTCCGGTCTCCC", "DNA 2": "TGGTGGCTACGACGGGATT"}, "B20": {"name": "AAGCACC (DNA:RNA)", "RNA": "B11 RNA with G25A, C26A, A27G, G29A, U30C, U31C", "DNA 1": "CAATCTGAATTCCGGTCTCCC", "DNA 2": "TGGTGGCTACGACGGGATT"}, "B21": {"name": "AAAACAC (DNA:RNA)", "RNA": "B1 RNA with C25A, G26A, C27A, G30A, G31C", "DNA 1": "CAATCTGAATTCCGGTCTCCC", "DNA 2": "TGGTGGCTACGACGGGATT"}, "B22": {"name": "CAUCUUU (DNA:RNA)", "RNA": "B11 RNA with G25C, C26A, A27U, G29U", "DNA 1": "CAATCTGAATTCCGGTCTCCC", "DNA 2": "TGGTGGCTACGACGGGATT"}, "B23": {"name": "UGCCCUG (DNA:RNA)", "RNA": "B1 RNA with C25U, A28C, G30U", "DNA 1": "CAATCTGAATTCCGGTCTCCC", "DNA 2": "TGGTGGCTACGACGGGATT"}, "B24": {"name": "CUGUGCC (DNA:RNA)", "RNA": "B1 RNA with G26U, C27G, A28U, C29G, G30C, G31C", "DNA 1": "CAATCTGAATTCCGGTCTCCC", "DNA 2": "TGGTGGCTACGACGGGATT"}, "B25": {"name": "UGCUGUU (DNA:RNA)", "RNA": "B11 RNA with G25U, C26G, A27C, C28U", "DNA 1": "CAATCTGAATTCCGGTCTCCC", "DNA 2": "TGGTGGCTACGACGGGATT"}, "B26": {"name": "CUGCCUG (DNA:RNA)", "RNA": "B1 RNA with G26U, C27G, A28C, G30U", "DNA 1": "CAATCTGAATTCCGGTCTCCC", "DNA 2": "TGGTGGCTACGACGGGATT"}, "B27": {"name": "UGCCGGU (DNA:RNA)", "RNA": "B1 RNA with C25U, A28C, C29G, G31U", "DNA 1": "CAATCTGAATTCCGGTCTCCC", "DNA 2": "TGGTGGCTACGACGGGATT"}, "B28": {"name": "UGCCUGU (DNA:RNA)", "RNA": "B1 RNA with C25U, A28C, C29U, G31U", "DNA 1": "CAATCTGAATTCCGGTCTCCC", "DNA 2": "TGGTGGCTACGACGGGATT"}, "B29": {"name": "CGUUCGA (DNA:RNA)", "RNA": "B1 RNA with C27U, A28U, G31A", "DNA 1": "CAATCTGAATTCCGGTCTCCC", "DNA 2": "TGGTGGCTACGACGGGATT"}, "B30": {"name": "AUUUAUA (DNA:RNA)", "RNA": "B11 RNA with G25A, C26U, A27U, C28U, G29A, U31A", "DNA 1": "CAATCTGAATTCCGGTCTCCC", "DNA 2": "TGGTGGCTACGACGGGATT"}, "B31": {"name": "AGUACGU (DNA:RNA)", "RNA": "B1 RNA with C25A, C27U, G31U", "DNA 1": "CAATCTGAATTCCGGTCTCCC", "DNA 2": "TGGTGGCTACGACGGGATT"}}, "note": "Substitutions are numbered along the chain they refer to; changes in the protein carry UniProt numbers. Over roughly 16,000 sequences, “ka relative to ugcaugu” has its median near 0.0091; the highest 2% begin near 0.032. For the sample, the highest values were picked, then their nearest neighbours and some sequences at random."}
{"target": "T1, RBFOX1 RRM (Homo sapiens, UniProt Q9NWB1 109-208)", "T1 sequence": "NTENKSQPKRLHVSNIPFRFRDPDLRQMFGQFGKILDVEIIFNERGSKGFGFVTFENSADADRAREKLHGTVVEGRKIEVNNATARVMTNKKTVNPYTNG", "assay": "EMSA; HiTS-Eq, 1 nM pool, 10 min; buffer printed only for the single-RNA assays: 10 mM Tris pH 7.5, 150 mM NaCl, 3.4 mM EDTA, 0.001% NP-40, 30 C", "conditions": "tags: His6 N-terminal (pET28a); label: 5' 32P", "summary_of_the_method": "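Purified RbFox RRM, wild type or mutant, was incubated for 10 min in 50 µL with 1 nM of a 5′-radiolabelled RNA pool carrying 7 randomized nucleotides, whose flanks were annealed to DNA oligonucleotides, over a series of increasing protein concentrations. Unbound RNA was resolved on 8% native PAGE, cut out, reverse-transcribed, barcoded by PCR and sequenced on an Illumina HiSeq 2500. Relative association constants were derived from changes in read counts for each RNA species versus the control reaction and normalised to the cognate motif.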"}
{"binder": "B1", "binding signal": "0.0278 KA relative to UGCAUGU"}
{"binder": "B2", "binding signal": "0.011 KA relative to UGCAUGU"}
{"binder": "B3", "binding signal": "0.00674 KA relative to UGCAUGU"}
{"binder": "B4", "binding signal": "0.0324 KA relative to UGCAUGU"}
{"binder": "B5", "binding signal": "0.0261 KA relative to UGCAUGU"}
{"binder": "B6", "binding signal": "0.0125 KA relative to UGCAUGU"}
{"binder": "B7", "binding signal": "0.0367 KA relative to UGCAUGU"}
{"binder": "B8", "binding signal": "0.0433 KA relative to UGCAUGU"}
{"binder": "B9", "binding signal": "0.00835 KA relative to UGCAUGU"}
{"binder": "B10", "binding signal": "0.00574 KA relative to UGCAUGU"}
{"binder": "B11", "binding signal": "0.043 KA relative to UGCAUGU"}
{"binder": "B12", "binding signal": "0.00473 KA relative to UGCAUGU"}
{"binder": "B13", "binding signal": "0.0134 KA relative to UGCAUGU"}
{"binder": "B14", "binding signal": "0.0189 KA relative to UGCAUGU"}
{"binder": "B15", "binding signal": "0.00509 KA relative to UGCAUGU"}
{"binder": "B16", "binding signal": "0.00125 KA relative to UGCAUGU"}
{"binder": "B17", "binding signal": "0.0132 KA relative to UGCAUGU"}
{"binder": "B18", "binding signal": "0.00982 KA relative to UGCAUGU"}
{"binder": "B19", "binding signal": "0.0333 KA relative to UGCAUGU"}
{"binder": "B20", "binding signal": "0.00479 KA relative to UGCAUGU"}
{"binder": "B21", "binding signal": "0.00144 KA relative to UGCAUGU"}
{"binder": "B22", "binding signal": "0.00311 KA relative to UGCAUGU"}
{"binder": "B23", "binding signal": "0.025 KA relative to UGCAUGU"}
{"binder": "B24", "binding signal": "0.0119 KA relative to UGCAUGU"}
{"binder": "B25", "binding signal": "0.0254 KA relative to UGCAUGU"}
{"binder": "B26", "binding signal": "0.0391 KA relative to UGCAUGU"}
{"binder": "B27", "binding signal": "0.0131 KA relative to UGCAUGU"}
{"binder": "B28", "binding signal": "0.0501 KA relative to UGCAUGU"}
{"binder": "B29", "binding signal": "0.0138 KA relative to UGCAUGU"}
{"binder": "B30", "binding signal": "0.00157 KA relative to UGCAUGU"}
{"binder": "B31", "binding signal": "0.00915 KA relative to UGCAUGU"}
